# Compounds with a hit are over-represented: about 0.54% of the library has one in this group of screens.
# mIDH1 inhibitor – qHTS for Inhibitors of mutant isocitrate dehydrogenase 1 (IDH1): qHTS; hit rate 0.093% among 390,000; Isocitrate dehydrogenase [NADP] cytoplasmic (Homo sapiens), O75874; Potency, µM (doses to about 76.6 µM), for the others: top-dose activity change, negative = inhibition, usual class: inhibitors; IDH1-R132H enzyme, NADPH consumption, diaphorase/resazurin fluorescence; active = well fitted inhibition curve with a large enough effect; inconclusive = small, poorly fitted or top-dose-only effect; inactive = no such curve, though single readings can be large or run the other way; note: potency is the fitted concentration of half-maximal effect; % is set by controls: 0 for no effect and ±100 for the full control effect; nearly all actives have a fitted effect of over 65% in size
# Target sequence (O75874 whole entry R132H, stated change not applied): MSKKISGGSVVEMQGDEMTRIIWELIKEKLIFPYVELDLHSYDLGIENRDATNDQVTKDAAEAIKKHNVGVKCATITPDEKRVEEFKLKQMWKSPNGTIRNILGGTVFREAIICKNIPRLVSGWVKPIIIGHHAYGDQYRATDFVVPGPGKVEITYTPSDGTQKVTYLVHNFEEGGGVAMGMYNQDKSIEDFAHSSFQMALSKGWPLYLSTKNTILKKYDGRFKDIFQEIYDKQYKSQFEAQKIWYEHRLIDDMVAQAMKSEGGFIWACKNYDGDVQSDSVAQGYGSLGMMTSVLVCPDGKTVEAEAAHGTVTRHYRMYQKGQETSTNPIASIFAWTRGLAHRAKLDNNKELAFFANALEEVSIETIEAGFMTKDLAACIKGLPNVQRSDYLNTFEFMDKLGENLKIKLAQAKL
#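 IDH1-R132H (0.5 ug/mL dispensed) in pH 7.5 Tris buffer was preincubated 30 min with compound, then given a substrate mix of 0.016 mM NADPH and 2 mM alpha-KG for 80 min at room temperature; remaining NADPH was read by diaphorase/resazurin fluorescence.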
# Menin MLL FP FL – qHTS Assay for Inhibitors Targeting the Menin-MLL Interaction in MLL Related Leukemias: Competition With Fluorescein Labeled MLL-derived Peptide. Fluorescence polarization, fluorescein-MLL peptide displacement from menin. FP activity change, % at 61.4 µM. 290,000 tested, under 10 active. AID 1766, 2009; active = well fitted curve in the direction sought with a large enough effect in the polarisation, not every such curve was filed as active; inconclusive = small, poorly fitted or top-dose-only effect, or effect the other way, or a change in a side signal; inactive = no such curve, though single readings can be large or run the other way; the % refers to the polarisation; note: % of control where 0% means no effect
# MLL CXXC-DNA inh – qHTS Fluorescence Polarization Assay for Inhibitors of MLL CXXC domain - DNA interaction | MLL-CXXC / FITC-HOXA9 DNA fluorescence polarization | Histone-lysine N-methyltransferase 2A (Homo sapiens), Q03164 | Potency, µM (top dose mostly 115 µM), for the others: top-dose activity change, negative = inhibition, usual class: inhibitors | hit rate 0.037% among 290,000 | AID 2662, 2010; active = well fitted inhibition curve with a large enough effect in the polarisation, with a control signal flat, not every such curve was filed as active; inconclusive = small, poorly fitted or top-dose-only effect, or effect the other way, or a change in a side signal; inactive = no such curve, though single readings can be large or run the other way; the % refers to the polarisation; note: potency is the fitted concentration of half-maximal effect
#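 Purified MLL-CXXC (added from a 7 uM solution) was preincubated 5 min at ambient with pinned compounds in 50 mM Tris-HCl pH 7.5, 50 mM NaCl, 1 mM DTT, 0.05% BSA. Fluorescein-labeled HOX-A9 DNA (50 nM solution) followed, 30 min, then polarization read.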
# Menin-MLL TR inh – qHTS Assay for Inhibitors Targeting the Menin-MLL Interaction in MLL Related Leukemias: Competition With Texas Red Labeled MLL-derived Mutant Peptide | O00255 | Menin + Texas Red MLL mutant peptide, fluorescence polarization | Potency, µM (series often up to 61.6 µM), for the others: top-dose FP activity change, negative = inhibition, hits mostly inhibitors | hit rate 0.23% among 270,000 | AID 1768, 2009; active = well fitted inhibition curve with a large enough effect in the polarisation, with a control signal flat, not every such curve was filed as active; inconclusive = small, poorly fitted or top-dose-only effect, or effect the other way, or a change in a side signal; inactive = no such curve, though single readings can be large or run the other way; the % refers to the polarisation; note: potency is the fitted concentration of half-maximal effect; % of control where 0% means no effect
# pAkt inh – HTS Assay for Inhibitors of Akt Phophorylation: Primary Screen | Neuro2A IGF-stimulated pAkt S473 HTRF, 20 min; active compounds read low | activity change, % for hits at 50 µM | AID 651550, 2012 | hit rate 0.32% among 360,000; in the data active = activity change below about -80%; inconclusive = mostly about -51% to -80%; note: % is set by controls: 0 for no effect and ±100 for the full control effect
#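 Neuro2A cells (4,500/well, DMEM with 0.5% FBS) were treated with compound at a single 50 µM final concentration, stimulated with 6 nM IGF for 20 min at 37 °C, and lysed. Phospho-Akt Ser473 was read by HTRF as 665/615 ratio ×10^4.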
# LDHA block – qHTS assay for inhibitors of human lactate dehydrogenase; L-lactate dehydrogenase A chain (Homo sapiens), P00338; purified LDHA, NADH/diaphorase-resazurin fluorescence; active compounds read low; activity change, % (values are at about 110 or 230 µM); hit rate 0.15% among 480,000; in the data active = activity change below about -30%; inconclusive = mostly about -25% to -30%;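 note: plate controls were DMSO wells for no effect and wells without enzyme for full effect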
#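 Human LDH5 (2 nM) was incubated with 0.06 mM NADH and 0.2 mM pyruvate for 5 min at room temperature in Tris pH 7.4. Remaining NADH was coupled through diaphorase/resazurin, and resorufin fluorescence was read at 0 and 20 min.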
# * marks the source's active call; other numbers are inactive results; i = inactive; ? = inconclusive; . = no result shown.
SMILES,mIDH1 inhibitor,Menin MLL FP FL,MLL CXXC-DNA inh,Menin-MLL TR inh,pAkt inh,LDHA block
OC(CSCCc1ccccn1)C(O)CSCCc1ccccn1 (configuration not stated),.,.,.,.,.,-9.8
Cc1ccc(CCNC(=O)c2cc3c(s2)-c2ccccc2OC3)cc1,2.3%,.,.,.,.,-36.4*
COc1ccc2c(C)c(CC(=O)NCc3ccc(Cl)cc3)c(=O)oc2c1,.,.,.,.,.,0.6
CCCCc1c(O)nc(SCC(=O)N2CCOCC2)n(-c2ccccc2OC)c1=O,-2.6%,-0.8,19.5%,-17.4%,i,-8.4
COc1ccccc1COCC(O)CNCCc1ccc(C(F)(F)F)cc1 (configuration not stated),0.0%,-7.4,13.1%,22.4µM*,i,-4.0
O=C(NCC1(N2CCOCC2)CCCCC1)c1ccc(NC(=O)c2cccs2)cc1,.,.,.,.,.,-7.1
Cc1cc(C)c(C)c(S(=O)(=O)N2CCN(S(=O)(=O)c3ccc4c(c3)OCCO4)CC2)c1C,.,.,.,.,.,-6.3
CCCN1C=CC(=C/C=C(\C#N)C(=O)OCC)C=C1,.,?,?,17.4%,.,.
COc1ccccc1NC(=O)CSc1nnc(Cc2cccn2C)n1CCc1ccccc1,5.2%,2.9,10.4%,-15.3%,-83.0%*,-5.8
CCOC(=O)c1cnc2c(OC)cccc2c1N1CCN(c2ccc(OC)cc2)CC1,7.3%,5.4,0.7%,?,-127.6%*,3.5
COc1ccc(NC2=NCCC(=O)N2Cc2cccs2)cc1,1.4%,-0.7,-6.6%,1.6%,-111.3%*,2.8
Cc1ccc(C(=O)Nc2ccc3oc(-c4cccnc4)nc3c2)cc1[N+](=O)[O-],.,.,.,.,.,-6.8
Cc1nnc(NC(=O)CSc2nc3ccccc3o2)s1,3.1%,-1.1,6.4%,-2.4%,i,-12.1
Cc1cccc(C)c1NC(=O)CSc1nc(CN(C)C)nc2ccccc12,.,.,.,.,.,-0.2
COc1ccc(SCC(=O)c2ccc(O)cc2O)cc1,.,.,.,.,.,-22.0
Cc1cccc(-c2nc(Nc3ccc(C(=O)O)cc3)c3ccccc3n2)c1,.,.,.,.,.,-39.2*
CN(CC(=O)NCCC#N)Cc1ccc(C(C)(C)C)cc1,.,.,.,.,.,9.1
CCNc1c(NC(=O)Nc2cc(C)cc(C)c2)c(=O)oc2ccccc12,.,.,.,.,.,0.5
Cc1cc(C)cc(N2C(=O)C3C4C=CC(C4)C3C2=O)c1 (configuration not stated),0.8%,4.1,0.5%,0.6%,-104.5%*,-4.4
Cc1ccc(S(=O)(=O)N2CCN(C(=O)CN3CCCCC3)C2)cc1,14.5%,-0.1,9.3%,-1.8%,-101.1%*,-0.3
COC1OC(COC(=O)c2ccccc2)C(OC(=O)c2ccccc2)C1OC(=O)c1ccccc1 (configuration not stated),20.5%,0.6,1.2%,18.9%,i,-2.8
CS(=O)(=O)N(CCc1ccccc1)CC(=O)NCc1cccnc1,0.5%,6.3,-4.0%,13.6%,-108.1%*,-0.4
O=[N+]([O-])c1ccc(O)c(/C=N/Nc2nn[nH]n2)c1,7.5%,-2.0,-3.2%,0.7%,i,-46.0*
NC(=O)N/N=C/c1ccc([N+](=O)[O-])o1,12.7%,-1.9,-1.2%,1.0%,i,1.7
N#CSc1ccc(NC(=O)c2ccc3c(c2)OCCO3)cc1,.,.,.,.,.,-3.1
Cc1ccc(CN2C(=O)CCC2C(=O)NC(C)C)cc1 (configuration not stated),-5.1%,1.4,-1.8%,-5.9%,-118.2%*,-7.7
CC1=C2C(CCS2(=O)=O)CC2(C1)C(=O)OC(C)(C)OC2=O (configuration not stated),-5.0%,-3.1,-3.3%,-3.7%,-82.5%*,-1.8

# Bioassay records as filed in PubChem BioAssay.
